# Reference: article PMC7862700, “An all-to-all approach to the identification of sequence-specific readers for epigenetic DNA modifications on cytosine”
# What was measured:
# Test in all cases: DAPPL (digital affinity profiling via proximity ligation, sequencing); 10 mM Tris-HCl pH 7.5, 50 mM NaCl, 1 mM DTT, 4% glycerol, room temperature, 30 min; GST-TFs on glutathione beads, 16-mer random dsDNA library, 0.1% formaldehyde crosslink after washing; high values mean tight binding
# [1] = target: T1, FEV (Homo sapiens, UniProt Q99581 1-238); settings: protein: recombinant; tags: N-terminal GST; dsDNA, one strand shown
# T1 sequence: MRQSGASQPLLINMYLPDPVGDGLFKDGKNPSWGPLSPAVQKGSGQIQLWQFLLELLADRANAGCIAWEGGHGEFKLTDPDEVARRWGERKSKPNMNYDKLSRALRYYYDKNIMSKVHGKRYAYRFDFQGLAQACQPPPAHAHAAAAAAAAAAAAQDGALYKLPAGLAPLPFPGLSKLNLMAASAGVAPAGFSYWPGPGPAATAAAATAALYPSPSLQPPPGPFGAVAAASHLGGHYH
# How it was run: (§1)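 In yeast, human transcription factors were expressed with a GST fusion, then pulled down on glutathione beads and given DNA barcodes. Pooled with a tag-only sample, they were exposed to 200 nmole of a 16-mer random double-stranded DNA library (Tris/NaCl/DTT/glycerol buffer, room temperature, 30 min), washed, crosslinked with 0.1% formaldehyde, proximity-ligated using BsaI/T4 ligase for 1 h at 37 °C, PCR-amplified and read on an Illumina NextSeq500. Each hexamer's frequency of reads for a factor, divided by the matching frequency for the tag-only sample, gives the binding signal.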
# [2] = target: ETV5 (Homo sapiens, UniProt P41161 1-510); settings: protein: recombinant; tags: N-terminal GST; dsDNA, one strand shown
# How it was run: as §1
# [3] = target: HSF1 (Homo sapiens, UniProt Q00613 1-529); settings: protein: recombinant; tags: N-terminal GST; chain copies: 3; dsDNA, one strand shown
# How it was run: as §1
# [4] = target: T2, SPIC (Homo sapiens, UniProt Q8N5J4 1-248); settings: protein: recombinant; tags: N-terminal GST; dsDNA, one strand shown
# T2 sequence: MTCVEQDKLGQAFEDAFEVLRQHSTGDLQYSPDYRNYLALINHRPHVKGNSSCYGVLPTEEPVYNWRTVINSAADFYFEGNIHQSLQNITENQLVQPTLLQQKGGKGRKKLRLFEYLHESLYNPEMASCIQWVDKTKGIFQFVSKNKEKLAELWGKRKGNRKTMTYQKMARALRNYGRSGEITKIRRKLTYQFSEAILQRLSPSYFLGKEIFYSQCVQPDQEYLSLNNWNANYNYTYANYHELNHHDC
# How it was run: as §1
# [5] = target: ELF4 (Homo sapiens, UniProt Q99607 1-663); settings: protein: recombinant; tags: N-terminal GST; dsDNA, one strand shown
# How it was run: as §1
# [6] = target: T3, ELK4 (Homo sapiens, UniProt P28324-2 1-405); settings: protein: recombinant; tags: N-terminal GST; dsDNA, one strand shown
# T3 sequence: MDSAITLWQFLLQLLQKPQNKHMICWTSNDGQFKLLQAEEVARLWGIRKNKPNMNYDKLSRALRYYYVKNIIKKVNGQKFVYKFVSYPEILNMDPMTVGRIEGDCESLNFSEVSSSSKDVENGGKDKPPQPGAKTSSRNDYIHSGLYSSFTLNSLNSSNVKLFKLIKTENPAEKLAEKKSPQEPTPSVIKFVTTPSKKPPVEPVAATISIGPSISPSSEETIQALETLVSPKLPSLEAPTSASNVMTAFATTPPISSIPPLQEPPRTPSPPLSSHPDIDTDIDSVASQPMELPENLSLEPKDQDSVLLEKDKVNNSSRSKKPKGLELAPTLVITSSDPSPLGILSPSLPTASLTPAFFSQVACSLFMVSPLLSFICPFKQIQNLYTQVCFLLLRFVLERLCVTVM
# How it was run: as §1
# [7] = target: T4, ETV2 (Homo sapiens, UniProt O00321 1-342); settings: protein: recombinant; tags: N-terminal GST; dsDNA, one strand shown
# T4 sequence: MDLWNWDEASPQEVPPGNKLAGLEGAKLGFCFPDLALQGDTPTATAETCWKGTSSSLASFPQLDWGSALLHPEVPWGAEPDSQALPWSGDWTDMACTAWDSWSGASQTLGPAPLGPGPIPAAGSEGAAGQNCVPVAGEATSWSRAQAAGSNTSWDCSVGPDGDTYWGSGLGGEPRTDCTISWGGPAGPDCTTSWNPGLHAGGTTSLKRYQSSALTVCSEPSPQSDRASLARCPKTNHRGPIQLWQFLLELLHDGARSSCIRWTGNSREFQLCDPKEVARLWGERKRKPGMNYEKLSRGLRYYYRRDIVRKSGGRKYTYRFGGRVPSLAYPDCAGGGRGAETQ
# How it was run: as §1
# [8] = target: T5, ELF3 (Homo sapiens, UniProt P78545 1-371); settings: protein: recombinant; tags: N-terminal GST; dsDNA, one strand shown
# T5 sequence: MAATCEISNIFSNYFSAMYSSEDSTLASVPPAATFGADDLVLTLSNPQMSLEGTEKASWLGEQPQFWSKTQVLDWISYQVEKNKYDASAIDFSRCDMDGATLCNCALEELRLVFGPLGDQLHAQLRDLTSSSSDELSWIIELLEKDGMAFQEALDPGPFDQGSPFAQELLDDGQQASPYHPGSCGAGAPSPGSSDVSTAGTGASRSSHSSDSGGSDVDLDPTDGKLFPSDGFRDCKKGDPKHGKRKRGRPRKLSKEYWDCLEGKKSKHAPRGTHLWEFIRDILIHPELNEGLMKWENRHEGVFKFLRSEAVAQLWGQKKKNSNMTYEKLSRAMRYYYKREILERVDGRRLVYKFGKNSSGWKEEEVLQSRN
# How it was run: as §1
# [9] = target: CRX (Homo sapiens, UniProt O43186 1-299); settings: protein: recombinant; tags: N-terminal GST; dsDNA, one strand shown
# How it was run: as §1
# [10] = target: ETV1 (Homo sapiens, UniProt P50549 1-477); settings: protein: recombinant; tags: N-terminal GST; dsDNA, one strand shown
# How it was run: as §1
# [11] = target: T6, ERF (Homo sapiens, UniProt P50548 1-548); settings: protein: recombinant; tags: N-terminal GST; dsDNA, one strand shown
# T6 sequence: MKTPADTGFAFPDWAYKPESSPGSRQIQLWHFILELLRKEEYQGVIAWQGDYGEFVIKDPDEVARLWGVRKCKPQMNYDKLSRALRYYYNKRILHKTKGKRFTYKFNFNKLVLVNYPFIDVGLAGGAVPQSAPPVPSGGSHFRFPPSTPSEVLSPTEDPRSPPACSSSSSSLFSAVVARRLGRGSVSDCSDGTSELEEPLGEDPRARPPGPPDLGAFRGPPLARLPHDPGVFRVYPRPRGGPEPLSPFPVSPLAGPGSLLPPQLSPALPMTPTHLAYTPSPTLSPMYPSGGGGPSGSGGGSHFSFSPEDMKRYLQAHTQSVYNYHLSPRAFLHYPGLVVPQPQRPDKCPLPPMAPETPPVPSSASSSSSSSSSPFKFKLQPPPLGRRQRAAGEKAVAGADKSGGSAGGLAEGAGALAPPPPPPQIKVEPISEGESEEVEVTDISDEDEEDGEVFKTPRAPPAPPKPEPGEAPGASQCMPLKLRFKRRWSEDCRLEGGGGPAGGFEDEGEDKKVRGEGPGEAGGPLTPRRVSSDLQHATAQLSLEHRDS
# How it was run: as §1
# [12] = target: T7, ETV3L (Homo sapiens, UniProt Q6ZN32 1-361); settings: protein: recombinant; tags: N-terminal GST; dsDNA, one strand shown
# T7 sequence: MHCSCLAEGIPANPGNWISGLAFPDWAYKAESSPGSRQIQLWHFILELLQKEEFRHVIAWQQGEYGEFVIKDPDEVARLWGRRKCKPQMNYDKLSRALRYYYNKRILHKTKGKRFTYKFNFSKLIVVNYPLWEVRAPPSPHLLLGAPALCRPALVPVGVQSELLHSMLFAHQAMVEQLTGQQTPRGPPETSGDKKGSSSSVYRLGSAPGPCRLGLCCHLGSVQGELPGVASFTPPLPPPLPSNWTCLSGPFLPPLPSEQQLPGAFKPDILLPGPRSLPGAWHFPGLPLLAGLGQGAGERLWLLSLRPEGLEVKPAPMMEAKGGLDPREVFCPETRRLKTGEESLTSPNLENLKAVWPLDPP
# How it was run: as §1
# [13] = target: T8, ETS2 (Homo sapiens, UniProt P15036 1-469); settings: protein: recombinant; tags: N-terminal GST; dsDNA, one strand shown
# T8 sequence: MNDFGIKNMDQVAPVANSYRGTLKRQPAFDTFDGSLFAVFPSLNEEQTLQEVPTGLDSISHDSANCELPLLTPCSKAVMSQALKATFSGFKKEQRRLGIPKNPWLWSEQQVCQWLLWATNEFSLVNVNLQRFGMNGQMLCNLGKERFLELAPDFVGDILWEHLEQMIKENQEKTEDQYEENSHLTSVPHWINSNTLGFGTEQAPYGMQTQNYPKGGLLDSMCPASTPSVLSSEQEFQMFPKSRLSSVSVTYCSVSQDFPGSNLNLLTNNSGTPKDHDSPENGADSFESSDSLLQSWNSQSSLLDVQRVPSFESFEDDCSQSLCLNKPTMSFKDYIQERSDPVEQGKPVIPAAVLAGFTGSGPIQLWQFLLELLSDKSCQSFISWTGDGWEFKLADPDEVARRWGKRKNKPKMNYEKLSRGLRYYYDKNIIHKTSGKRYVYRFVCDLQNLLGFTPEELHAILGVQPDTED
# How it was run: as §1
# [14] = target: T9, SPDEF (Homo sapiens, UniProt O95238 1-335); settings: protein: recombinant; tags: N-terminal GST; dsDNA, one strand shown
# T9 sequence: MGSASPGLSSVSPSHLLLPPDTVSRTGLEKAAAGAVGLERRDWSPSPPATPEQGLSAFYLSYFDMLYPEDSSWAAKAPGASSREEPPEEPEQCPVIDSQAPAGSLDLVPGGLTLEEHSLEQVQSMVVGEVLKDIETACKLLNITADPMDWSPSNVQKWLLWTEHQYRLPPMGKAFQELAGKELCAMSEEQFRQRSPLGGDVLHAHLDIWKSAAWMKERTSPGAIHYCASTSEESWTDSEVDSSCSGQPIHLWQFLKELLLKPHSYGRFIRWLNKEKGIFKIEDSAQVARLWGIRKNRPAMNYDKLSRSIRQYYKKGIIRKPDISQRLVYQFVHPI
# How it was run: as §1
# [15] = target: T10, ETV7 (Homo sapiens, UniProt Q9Y603 1-341); settings: protein: recombinant; tags: N-terminal GST; dsDNA, one strand shown
# T10 sequence: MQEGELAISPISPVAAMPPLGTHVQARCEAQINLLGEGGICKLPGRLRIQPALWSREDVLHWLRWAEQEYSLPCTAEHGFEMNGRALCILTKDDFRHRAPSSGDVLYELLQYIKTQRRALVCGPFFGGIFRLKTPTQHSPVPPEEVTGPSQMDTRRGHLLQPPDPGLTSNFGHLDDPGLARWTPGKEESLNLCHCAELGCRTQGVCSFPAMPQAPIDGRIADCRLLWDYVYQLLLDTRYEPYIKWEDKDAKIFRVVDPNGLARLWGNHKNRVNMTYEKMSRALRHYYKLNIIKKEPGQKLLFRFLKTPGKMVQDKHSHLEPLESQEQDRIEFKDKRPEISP
# How it was run: as §1
# [16] = target: T11, ELF5 (Homo sapiens, UniProt Q9UKW6-2 1-255); settings: protein: recombinant; tags: N-terminal GST; dsDNA, one strand shown
# T11 sequence: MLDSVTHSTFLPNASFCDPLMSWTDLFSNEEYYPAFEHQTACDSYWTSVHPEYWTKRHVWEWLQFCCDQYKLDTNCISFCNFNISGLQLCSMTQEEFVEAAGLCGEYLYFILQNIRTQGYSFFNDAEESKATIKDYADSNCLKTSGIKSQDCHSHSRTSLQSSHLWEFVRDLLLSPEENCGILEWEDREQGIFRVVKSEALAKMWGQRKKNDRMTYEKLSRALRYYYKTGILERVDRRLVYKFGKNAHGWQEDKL
# How it was run: as §1
# [17] = target: T12, ETV3 (Homo sapiens, UniProt P41162-2 1-143); settings: protein: recombinant; tags: N-terminal GST; dsDNA, one strand shown
# T12 sequence: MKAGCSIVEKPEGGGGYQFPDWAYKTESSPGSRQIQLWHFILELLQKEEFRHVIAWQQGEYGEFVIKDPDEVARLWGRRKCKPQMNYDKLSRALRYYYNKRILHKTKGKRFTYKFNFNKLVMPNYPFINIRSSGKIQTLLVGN
# How it was run: as §1
# [18] = target: ETV6 (Homo sapiens, UniProt P41212 1-452); settings: protein: recombinant; tags: N-terminal GST; dsDNA, one strand shown
# How it was run: as §1
# Sequence of ETV6 (P41212 whole entry): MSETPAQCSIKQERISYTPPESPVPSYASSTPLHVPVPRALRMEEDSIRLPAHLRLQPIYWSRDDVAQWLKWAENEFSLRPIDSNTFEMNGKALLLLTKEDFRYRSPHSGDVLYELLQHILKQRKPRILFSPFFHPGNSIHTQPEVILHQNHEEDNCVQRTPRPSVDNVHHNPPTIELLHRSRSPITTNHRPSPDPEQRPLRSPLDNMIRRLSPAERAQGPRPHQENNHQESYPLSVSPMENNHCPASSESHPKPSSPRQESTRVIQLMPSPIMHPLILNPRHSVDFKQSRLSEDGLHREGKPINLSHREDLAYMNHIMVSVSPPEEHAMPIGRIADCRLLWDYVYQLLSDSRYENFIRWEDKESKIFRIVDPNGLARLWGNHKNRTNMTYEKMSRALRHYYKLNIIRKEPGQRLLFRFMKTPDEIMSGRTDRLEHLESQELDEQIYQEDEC
# Sequence of ELF4 (Q99607 whole entry): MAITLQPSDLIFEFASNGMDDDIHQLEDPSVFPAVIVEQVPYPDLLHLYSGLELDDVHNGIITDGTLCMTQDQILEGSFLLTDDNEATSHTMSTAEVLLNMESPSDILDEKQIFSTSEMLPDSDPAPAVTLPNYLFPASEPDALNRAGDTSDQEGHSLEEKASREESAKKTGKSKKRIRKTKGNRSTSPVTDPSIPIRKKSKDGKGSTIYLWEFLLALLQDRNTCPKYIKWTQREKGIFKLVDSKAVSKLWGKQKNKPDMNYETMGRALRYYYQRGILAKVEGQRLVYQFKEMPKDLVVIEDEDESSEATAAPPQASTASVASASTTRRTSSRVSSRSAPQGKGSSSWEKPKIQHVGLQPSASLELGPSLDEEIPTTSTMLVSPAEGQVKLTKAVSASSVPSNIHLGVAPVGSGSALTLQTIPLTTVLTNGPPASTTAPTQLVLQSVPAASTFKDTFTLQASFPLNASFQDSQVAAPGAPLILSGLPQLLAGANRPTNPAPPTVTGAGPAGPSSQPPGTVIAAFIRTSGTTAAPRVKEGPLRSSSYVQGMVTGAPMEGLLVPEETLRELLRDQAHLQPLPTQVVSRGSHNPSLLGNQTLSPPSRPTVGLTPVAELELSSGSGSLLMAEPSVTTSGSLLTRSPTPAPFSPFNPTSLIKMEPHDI
# Sequence of ETV1 (P50549 whole entry): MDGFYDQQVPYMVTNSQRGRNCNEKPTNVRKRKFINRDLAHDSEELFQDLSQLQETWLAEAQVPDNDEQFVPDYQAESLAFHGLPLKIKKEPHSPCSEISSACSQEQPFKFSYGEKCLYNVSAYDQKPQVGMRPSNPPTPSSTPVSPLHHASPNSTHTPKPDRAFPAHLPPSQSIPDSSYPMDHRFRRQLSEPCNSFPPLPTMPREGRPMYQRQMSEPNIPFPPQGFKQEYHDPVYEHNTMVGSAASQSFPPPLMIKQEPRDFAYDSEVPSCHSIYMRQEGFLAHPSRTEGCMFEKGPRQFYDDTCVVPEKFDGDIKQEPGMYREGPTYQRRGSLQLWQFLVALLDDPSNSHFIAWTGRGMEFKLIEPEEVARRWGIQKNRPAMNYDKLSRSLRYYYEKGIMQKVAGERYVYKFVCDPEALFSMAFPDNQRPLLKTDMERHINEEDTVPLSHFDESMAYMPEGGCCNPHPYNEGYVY
# Sequence of CRX (O43186 whole entry): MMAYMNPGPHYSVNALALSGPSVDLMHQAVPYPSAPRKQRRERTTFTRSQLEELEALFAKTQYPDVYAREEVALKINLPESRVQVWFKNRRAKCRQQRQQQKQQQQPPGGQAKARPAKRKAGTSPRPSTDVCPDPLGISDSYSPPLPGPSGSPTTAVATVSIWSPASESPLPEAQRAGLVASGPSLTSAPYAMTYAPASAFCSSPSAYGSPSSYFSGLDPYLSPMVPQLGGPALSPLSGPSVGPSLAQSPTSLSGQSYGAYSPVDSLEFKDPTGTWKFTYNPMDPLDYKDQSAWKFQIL
# Sequence of HSF1 (Q00613 whole entry): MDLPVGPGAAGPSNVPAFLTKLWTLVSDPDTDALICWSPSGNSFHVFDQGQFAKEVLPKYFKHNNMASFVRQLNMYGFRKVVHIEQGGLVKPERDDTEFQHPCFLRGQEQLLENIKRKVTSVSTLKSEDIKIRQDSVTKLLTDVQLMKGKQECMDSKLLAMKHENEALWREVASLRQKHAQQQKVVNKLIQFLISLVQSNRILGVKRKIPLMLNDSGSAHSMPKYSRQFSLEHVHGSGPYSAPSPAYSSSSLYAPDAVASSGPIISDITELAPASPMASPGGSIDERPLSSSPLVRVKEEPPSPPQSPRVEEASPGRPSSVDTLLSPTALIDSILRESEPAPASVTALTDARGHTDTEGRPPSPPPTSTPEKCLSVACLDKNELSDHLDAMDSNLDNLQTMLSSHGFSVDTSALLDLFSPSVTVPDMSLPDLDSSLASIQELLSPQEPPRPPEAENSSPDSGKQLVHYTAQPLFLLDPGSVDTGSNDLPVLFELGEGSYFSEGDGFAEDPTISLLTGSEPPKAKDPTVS
# Sequence of ETV5 (P41161 whole entry): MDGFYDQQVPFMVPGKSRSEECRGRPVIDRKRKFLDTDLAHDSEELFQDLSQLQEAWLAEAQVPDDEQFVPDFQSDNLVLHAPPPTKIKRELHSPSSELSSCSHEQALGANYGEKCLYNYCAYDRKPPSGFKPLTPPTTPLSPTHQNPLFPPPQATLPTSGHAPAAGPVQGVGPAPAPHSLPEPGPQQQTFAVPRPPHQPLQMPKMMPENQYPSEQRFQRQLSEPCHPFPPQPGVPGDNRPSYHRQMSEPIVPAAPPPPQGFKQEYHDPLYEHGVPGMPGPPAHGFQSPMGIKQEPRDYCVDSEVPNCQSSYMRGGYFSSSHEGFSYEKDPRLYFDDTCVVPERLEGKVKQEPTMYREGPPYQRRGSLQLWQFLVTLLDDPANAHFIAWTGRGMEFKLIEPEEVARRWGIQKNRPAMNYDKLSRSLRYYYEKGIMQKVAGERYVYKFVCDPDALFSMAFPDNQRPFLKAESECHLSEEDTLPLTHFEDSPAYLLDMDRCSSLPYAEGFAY
sequence,measurement,setting,value
AATATC,binding signal,[1],"1.56 fold enrichment (6-mer frequency, TF over GST control)"
same,binding signal,[2],"1.53 fold enrichment (6-mer frequency, TF over GST control)"
same,binding signal,[3],"1.49 fold enrichment (6-mer frequency, TF over GST control)"
same,binding signal,[4],"1.49 fold enrichment (6-mer frequency, TF over GST control)"
same,binding signal,[5],"1.44 fold enrichment (6-mer frequency, TF over GST control)"
same,binding signal,[6],"1.48 fold enrichment (6-mer frequency, TF over GST control)"
same,binding signal,[7],"1.73 fold enrichment (6-mer frequency, TF over GST control)"
same,binding signal,[8],"1.55 fold enrichment (6-mer frequency, TF over GST control)"
same,binding signal,[9],"1.55 fold enrichment (6-mer frequency, TF over GST control)"
same,binding signal,[10],"1.56 fold enrichment (6-mer frequency, TF over GST control)"
same,binding signal,[11],"1.46 fold enrichment (6-mer frequency, TF over GST control)"
same,binding signal,[12],"1.48 fold enrichment (6-mer frequency, TF over GST control)"
same,binding signal,[13],"1.55 fold enrichment (6-mer frequency, TF over GST control)"
same,binding signal,[14],"1.78 fold enrichment (6-mer frequency, TF over GST control)"
same,binding signal,[15],"1.52 fold enrichment (6-mer frequency, TF over GST control)"
same,binding signal,[16],"1.82 fold enrichment (6-mer frequency, TF over GST control)"
same,binding signal,[17],"1.6 fold enrichment (6-mer frequency, TF over GST control)"
same,binding signal,[18],"1.57 fold enrichment (6-mer frequency, TF over GST control)"
